# Results as given in PubChem BioAssay AID2013 (Sanford-Burnham Center for Chemical Genomics, 2009).
# Several values for one entry are separate records, joined by “and”; a condition that tells them apart may be missing. Equal entries are not always repeated. In all, about 290,000 compounds went through this assay and about 370 (0.13%) were called active. The sample as a whole holds a higher share of actives than the screen did. Measured potencies and affinities stand elsewhere. A number with no mark means an inactive call.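 Rule for the calls: active = spots per cell inhibited over 60%, with over 100 cells counted and total cytoplasm intensity under 500,000; inconclusive = wells with under 100 cells, flagged as likely toxic; inactive = the rest.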
# Target: G-protein coupled receptor 55 (Homo sapiens) (UniProt Q9Y2T6)
# Experiment: inhibition of LPI-stimulated GPR55 beta-arrestin translocation – imaging, U2OS, beta-arrestin-GFP, LPI agonist, primary screen (AID 2013);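 note: U2OS cells stably carrying GPR55 and arrestin-GFP stimulated by 5 µM LPI near EC80; imaged beta-arrestin-GFP aggregate spots per cell after agonist stimulation; plate controls were LPI-stimulated DMSO wells for no effect and DMSO wells without LPI for full effect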
# Conditions: LPI antagonism, at 10 µM, stronger effect = higher value
# Chain of G-protein coupled receptor 55 (Homo sapiens) (Q9Y2T6 whole entry, looked up): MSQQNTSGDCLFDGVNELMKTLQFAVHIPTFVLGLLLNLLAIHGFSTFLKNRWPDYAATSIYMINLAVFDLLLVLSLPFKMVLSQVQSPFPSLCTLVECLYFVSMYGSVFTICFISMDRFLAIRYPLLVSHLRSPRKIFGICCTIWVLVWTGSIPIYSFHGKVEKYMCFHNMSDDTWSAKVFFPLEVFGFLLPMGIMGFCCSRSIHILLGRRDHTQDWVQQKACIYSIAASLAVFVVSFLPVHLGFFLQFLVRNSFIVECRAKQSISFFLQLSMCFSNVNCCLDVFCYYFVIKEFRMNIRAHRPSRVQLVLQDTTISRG
row,Structure (SMILES),inhibition
1,CN(c1ccccc1)c1ccc(/C=c2\s/c(=C(/C#N)C(=O)C(C)(C)C)n(Cc3ccco3)c2=O)cc1,74% (active)
2,CCOC(=O)c1nc(Nc2ccccc2)c2ccccc2n1,-3.5%
3,C1CCC(C23CC4CC(CC(C4)C2)C3)NC1 (stereo unspecified),-4.6%
4,COCCCNC(=O)c1ccc([N+](=O)[O-])c(Cl)c1,2.9%
5,Oc1ccc(Nc2nc(-c3ccccc3F)nc3ccccc23)cc1,7.7%
6,CCOC(=O)c1cnc2c(c(C)nn2C)c1Oc1ccc(OC)cc1,24.7%
7,c1cc2c3c(cccc3c1)C(N1CCCCCC1)=N2,17.5%
8,N#Cc1cccc(NC(=O)COC(=O)c2ccc3c(=O)n4c(nc3c2)CCC4)c1,3%
9,CC(C)C[C@H](NC(=O)Nc1ccccc1F)C(=O)O,2.2%
10,Cc1cccn2c(=O)c3cc(C(=O)NCc4ccco4)c(=N)n(C4CCCCC4)c3nc12,50%
11,Fc1ccc(-c2n[nH]c(=S)c3ccccc23)cc1,98% (active)
12,COc1cc(/C=N/NC(=O)C2CC(=O)N(c3ccc(C)cc3)C2)cc(OC)c1OC (stereo unspecified),6.8%
13,O=C(NC1CCCCC1)C(c1ccco1)N(C(=O)C(F)(F)F)C1CC1 (stereo unspecified),-2.5%
14,CC(Nc1c([N+](=O)[O-])c(=O)oc2ccccc12)C(Cl)c1ccccc1 (stereo unspecified),22%
15,COc1ccc(N2CCN(S(=O)(=O)c3ccc(Cl)s3)CC2)cc1,-2%
16,O=C(O)Cn1ncn(-c2ccc(OC(F)(F)F)cc2)c1=O,4.9%
17,Cc1nnc(-c2cccc(Br)c2)c2cn(-c3ccccc3)nc12,9.1%
18,O=[N+]([O-])c1c(Nc2ccccn2)cc(Cl)c2nonc12,4.7%
19,CC(=O)N1CCN(c2nc(C)nc3sc4c(c23)CCC(C)C4)CC1 (stereo unspecified),22.1%
20,CCc1ccc2oc(C(=O)NC3CCS(=O)(=O)C3)cc(=O)c2c1 (stereo unspecified),0.2%
21,O=C(CCn1ccnc1)Nc1cc(Cl)ccc1O,4.7%
22,Cc1cccc2c1c(N=NC(N)=S)c(O)n2C1OC(CO)C(O)C(O)C1O (stereo unspecified),-13.4%
23,Cc1ccc(C)c(-c2cc(C(=O)Nc3sc(C)c(C)c3C(N)=O)c3ccccc3n2)c1,18%

row,Structure (SMILES),inhibition
1,O=C(c1cc(C2CC2)nc2ccc(Br)cc12)N1N=C(C(F)F)CC1(O)C(F)F (stereo unspecified),9.1%
2,CC(C)CNC(=O)CC(c1ccccc1)c1ccccc1,-4.4%
3,O=C1CC(SC(=Nc2ccccc2)Nc2ccccc2)C(=O)N1c1ccc(Cl)cc1 (stereo unspecified),6.2%
4,N=c1c2c3c(sc2ncn1CCN1CCOCC1)CCCC3,18.2%
5,COc1cccc(N2CCN(c3ncnc4c3[nH]c3ccccc34)CC2C)c1 (stereo unspecified),33%
6,N=c1n(Cc2ccccc2)c2ccccc2n1CC(O)COc1ccccc1 (stereo unspecified),50.2%
7,Cc1c(O)nc2sc3ccccc3n2c1=O,-0.7%
8,Cc1ccc(NC(=O)COc2nsnc2N2CCOCC2)cc1Cl,-2.9%
9,O=C(NC1CCN(S(=O)(=O)c2ccccc2F)CC1)c1cccnc1,-8.1%
10,O=C(OCc1nnc(-c2ccccc2)o1)C12CC3CC(CC(Br)(C3)C1)C2,0.4%
11,Cc1cc(=O)oc2cc(OCC(=O)N3CCN(c4ccccc4)CC3)c(Cl)cc12,6.4%
12,O=C1NC(=S)N/C1=C/c1cc2c(cc1[N+](=O)[O-])OCO2,4.7%
13,CC1=Nc2cc(C(=O)NCCCOC(C)C)ccc2Sc2ccc(C)cc21,19.1%
14,Cc1ccc(NC(=O)c2cc(S(=O)(=O)N3CCc4ccccc43)cn2C)cc1,6.1%
15,COc1cc(NC(=O)c2cc(C)no2)cc(OC)c1OC,3.4%
16,CC(=O)NC1=NC(=O)/C(=C/c2cn(C(C)=O)nc2-c2ccccc2)S1,100% (active)
17,O=C(c1ccc(O)cc1)c1ccc(C(=O)c2ccc(O)cc2)cc1,9.7% and -6%
18,O=C(COc1ccccc1F)NCC(c1ccco1)N1CCCC1 (stereo unspecified),24.1%
19,CC(=O)Nc1ccc(NC(=O)CC23CC4CC(CC(C4)C2)C3)cc1,55.6%
20,COc1ccccc1CN1CC(C(=O)N(C)CCOc2ccccc2)CCC1=O (stereo unspecified),4.1%
21,Cc1ccc(C(c2nnnn2C2CCCCC2)N2CCc3ccccc32)cc1 (stereo unspecified),4.6%
22,CCC(C)NC(=O)C(Sc1ccccc1)c1ccccc1 (stereo unspecified),-0.3%
23,COc1ccc(Br)cc1S(=O)(=O)Nc1cccc(C)n1,9.5%

row,Structure (SMILES),inhibition
1,Cc1ccc(C(=O)N/C(=C/c2ccco2)C(=O)N2CCCCC2)cc1,-6.4%
2,CCN1C(=S)N[C@@H](c2cccc(F)c2)C(C(=O)OC)=C1C,4.1%
3,COc1ccc(C(CCNC(C)c2ccccc2)C(C)C)cc1 (stereo unspecified),15.3%
4,CN(C)CCNC(=O)COc1ccc(C23CC4CC(CC(C4)C2)C3)cc1,33.6%
5,CCC(=O)NC(c1ccccc1)c1c(OC(C)=O)ccc2ccccc12 (stereo unspecified),9.1%
6,COC(=O)c1c(NC(NC(=O)C(C)C)C(Cl)(Cl)Cl)sc2c1CCC2 (stereo unspecified),-7.5%
7,O=C1NC(c2ccccc2)=NC1(Nc1ccccn1)C(F)(F)F (stereo unspecified),13.1%
8,CC(=O)Nc1ccc(C(=O)OCC(=O)Nc2ccccc2Sc2ccccc2)cc1,16.2%
9,Cc1sc(NC(=O)c2cc(-c3ccccc3)nc3ccccc23)c(C(N)=O)c1C,-0.9%
10,Cc1ccc(C)c(NC(=O)c2ccccc2O)c1,10.8%
11,Cc1nc(-c2ccc(Cl)cc2)sc1C1(C)CC(c2cccc(Cl)c2)=NO1 (stereo unspecified),2.4%
12,C=C(C)CSc1nc2ncc(Cl)cc2[nH]1,17.6%
13,Cc1ccc(-c2csc(N(CCCN3CCOCC3)C(=O)c3ccco3)n2)cc1,21.7%
14,CN1C(=O)/C(=C\c2cc(N=Nc3ccccc3)ccc2O)SC1=S,19.5%
15,CCCCNC(=O)CN1C(=O)C(CC)Oc2ccc(Cl)cc21 (stereo unspecified),2.3%
16,COc1ccccc1-c1c(-c2ccc(OCC(=O)NN)cc2O)n[nH]c1C(F)(F)F,4.3%
17,CCOc1ccccc1CNC(=O)CCCn1ncn2c(cc3occc32)c1=O,-7.1%
18,COc1ccc(CCn2c(C)cc(C(=O)COC(=O)c3ccc(NC(=O)CC#N)cc3)c2C)cc1,-0.8%
19,COc1ccc(NC(=O)/C(Cl)=C(/Cl)S(=O)(=O)Cc2ccccc2)cn1,93.7% (active)
20,COc1ccc(/C=N/NC(=O)c2cc(C34CC5CC(CC(C5)C3)C4)[nH]n2)cc1O,49.4%
21,CC(=O)N1CCN(c2ccc(NC(=O)c3ccc([N+](=O)[O-])cc3Cl)cc2)CC1,3.5%
22,CCOC(=O)c1sc2nc(N3CCOCC3)c3c(c2c1N)CC(C)(C)N(C)C3,-4.1%
23,CC(C)(C)c1nn(-c2ccccc2)c2[nH]c(=O)c(CNCc3ccco3)cc12,39.5%

row,Structure (SMILES),inhibition
1,NC(=O)CSc1n[nH]c(-c2ccco2)n1,8.2%
2,COc1ccccc1N1CCN(C(=O)c2cc3c(s2)CCCCC3)CC1,6.6%
3,O=C(Nc1ccc(F)cc1F)c1c(C(F)(F)F)ccnc1Oc1cccc(C(F)(F)F)c1,6.9%
4,CCc1ccc(CN2CCCC(C(=O)N3CCCCC3)C2)cc1 (stereo unspecified),12%
5,CC(=O)N(C1CC(C)C(C#N)(C#N)C1(C#N)C#N)N(C)C (stereo unspecified),7.5%
6,COc1ccc(-c2csc(N(CC3CCCO3)C(=O)c3ccccc3)n2)cc1 (stereo unspecified),0.7%
7,COc1cc2ncc(C(=O)c3ccccc3)c(N3CCN(Cc4ccccc4)CC3)c2cc1OC,3.4%
8,COc1ccc(-c2c(-c3ccc(OCC(=O)NN)cc3O)n[nH]c2C)cc1,-11.9%
9,CC1CN(S(=O)(=O)c2ccc(NC(=O)CCN3C(=O)c4ccccc4C3=O)cc2)CC(C)O1 (stereo unspecified),4.4%
10,Cc1ccc(C)c(NC(=O)CN(C)C(=O)/C=C/c2ccco2)c1,-6.6%
11,COc1ccc(OC)c(-c2csc(N(CC3CCCO3)C(=O)Cc3ccccc3)n2)c1 (stereo unspecified),17.6%
12,O=C(Nc1ccc(F)cc1)c1ccccc1Oc1ccc(C(F)(F)F)cc1[N+](=O)[O-],24.3%
13,COc1ccc(-n2ncc(C(=O)NC3CC3)c2C2CCN(C(=O)OC(C)(C)C)CC2)cc1,12.4%
14,Cc1ccc(C(=O)NC2CCN(CC(=O)Nc3c(C)cc(C)cc3C)CC2)cc1,3.2%
15,CC/C(=N/N=C(\CC)c1ccccc1)c1ccccc1,20.4%
16,COC(=O)c1ccccc1NC(=S)NC(=O)c1ccc2c(c1)OCO2,7.9%
17,CC(=O)/C(=C\N(C)C)Sc1ccc(Cl)cc1,0.6%
18,COc1cccc(N2CCN(c3ncnc4c3[nH]c3ccc(F)cc34)CC2C)c1 (stereo unspecified),91.8% (active)
19,CCNc1cc(Nc2c(C)n(C)n(-c3ccccc3)c2=O)c([N+](=O)[O-])c2nonc12,3.6%
20,CCN1CCCC1CN(Cc1cc2ccc(C)cc2[nH]c1=O)C(=S)Nc1ccc(F)cc1 (stereo unspecified),23.5%
21,COc1ccc(-c2oc(/N=C/N3CCCC3)c(C#N)c2-c2ccc(OC)cc2)cc1,14.8%
22,CC(=O)N(C(C)=O)c1nc(-c2ccccc2)cn1/N=C/c1ccccc1,7.8%
